In the library only some 2.4% were active in any assay of this set; here they are far more common.
ATXN viability – Viability Counterscreen for Primary qHTS for Inhibitors of ATXN expression | AID 651635, 2014 | S2 cells (HEK-293 line with an ATXN2-luciferase reporter) viability, CellTiter-Fluor protease fluorescence, 24 h | actives 0.49% (n = 400,000) | Potency, µM (highest dose often 56.7 µM), most hits filed as cytotoxic; further: nearly all actives have a fitted effect of over 40% in size
TGFb SMAD3 inh – qHTS for Inhibitors of TGF-b. AID 588855, 2011. Potency, µM (doses to about 46.1 µM), for the others: top-dose activity, negative = inhibition, actives largely listed as inhibitors. actives 1.2% (n = 410,000). HepG2 CAGA-GFP TGF-b/SMAD3 reporter, GFP fluorescence, 18 h; TGF-beta stimulated, 500 pg/mL final; further: on the % scale 0 is the no-effect control and ±100 the full control effect; nearly all actives have a fitted effect of over 65% in size
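Inhibition of TGF-beta-driven CAGA-GFP reporter expression in HEPG2 cells is measured by cellular GFP fluorescence after 18 h stimulation with 500 pg/mL recombinant TGF-beta in 1% FBS medium at 37 degrees C.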
HepG2 tox – qHTS for Inhibitors of TGF-b: Cytotox Counterscreen | HepG2 CAGA-GFP viability, ATP luminescence, 18 h | Potency, µM (doses to about 46.1 µM), inactives show at the highest dose activity change, negative = cytotoxicity, most hits filed as cytotoxic | actives 0.76% (n = 410,000) | AID 588856, 2011
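CellTiter-Glo luminescence gave cytotoxicity after 18 hours at 37 degrees C. The cells were HepG2 CAGA-GFP in 1% FBS DMEM, stimulated with 500 pg/mL TGF-beta after compound addition. %Activity was normalised to no-cell wells (complete cell-killing) and DMSO (no toxicity), and curves were fitted and classified.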
Apoferritin bind – qHTS Assay for Identification of Novel General Anesthetics; Ferritin light chain (Equus caballus), P02791; actives 0.074% (n = 350,000); Potency, µM (doses to about 77.5 µM), without a hit: at the top dose activity change, negative = displacement, most hits filed as inhibitors; apoferritin/1-aminoanthracene competitive binding, fluorescence; AID 485281, 2010; further: on the % scale 0 is the no-effect control and ±100 the full control effect; nearly all actives have a fitted effect of over 20% in size
Target sequence (P02791 2-175 limits assumed): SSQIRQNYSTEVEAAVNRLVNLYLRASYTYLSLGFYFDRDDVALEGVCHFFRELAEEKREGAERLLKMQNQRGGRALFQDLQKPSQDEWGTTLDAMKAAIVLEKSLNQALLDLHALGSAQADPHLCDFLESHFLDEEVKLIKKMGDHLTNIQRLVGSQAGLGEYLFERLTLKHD
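Steps: apoferritin (10 uM) was premixed with half-saturated 1-AMA in PBS, compounds were pin-transferred, plates stood 10 min at room temperature, fluorescence was read at 380/535 nm, and curves were fitted with a Hill equation.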
ATXN2 expr inh – Primary qHTS for Inhibitors of ATXN expression; Potency, µM (series often up to 57 µM), for inactives: at the top dose activity change, negative = inhibition, actives largely listed as inhibitors; actives 0.72% (n = 360,000); HEK-293 ATXN2-luciferase reporter, luminescence, 24 h; further: on the % scale 0 is the no-effect control and ±100 the full control effect; nearly all actives have a fitted effect of over 55% in size
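qHTS (up to 57 uM final) was run with 24 h compound exposure of reporter cells at 37 °C. Each well was multiplexed: SteadyGlo luminescence measured ATXN2-luciferase expression after a fluorogenic Gly-Phe-AFC viability readout (25 uM final).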
* marks the source's active call; other numbers are inactive results; i = inactive; ? = inconclusive; · = no result given; ! = not confirmed by another sample; [ ] = remark or other dose. The call rests on the fitted dose curve; in most records, active means well fitted curve in the direction sought with a large enough effect; inconclusive means small, poorly fitted or top-dose-only effect, or another doubt; inactive means no such curve, though single readings can be large; an effect the other way counts as inactive or inconclusive. Potency means the concentration at half of the fitted maximal effect.

SMILES	ATXN viability	TGFb SMAD3 inh	HepG2 tox	Apoferritin bind	ATXN2 expr inh
CCOC1OC(=O)C[C@H]1NC(=O)[C@@H]1CCCN1C(=O)[C@@H](NC(=O)c1ccc(N)c(Cl)c1)C(C)(C)C (stereo partly drawn)	·	·	·	·	50.9%
Cc1n[nH]c(C)c1Cc1sc2c(c1C(=O)N1C[C@H](O)CO1)c(=O)n(C)c(=O)n2CC(C)C	·	·	·	·	-9.5%
CCCCCCn1c(=O)n2n(c1=O)[C@@H]1CN(S(=O)(=O)c3ccc(C)cc3)C[C@]1(O)[C@@H](OC(=O)NC1CCCC1)C2	·	11.2µM*	-30.0%	·	?
COc1ccccc1C(=O)NCCc1csc(-c2ccc(C(F)(F)F)cc2)n1	·	8.91µM*	-60.7%	-6.0%	·
O=[N+]([O-])c1cc(S(=O)(=O)Oc2ccccc2)ccc1Cl	i	?	8.91µM*	·	11.2%
Cc1ccccc1Nc1cc2ccccc2c(=O)[nH]1	?	4.47µM*	11.2µM*	3.6%	-4.7%
CC1CCCCN1CCNC(=O)c1ccc2c(=O)n(Cc3ccc(Cl)cc3)c(=S)[nH]c2c1 (stereo not drawn)	i	?	12.6µM*	-23.2%	?
CCCCCc1cc(=O)oc2c(C(CCN3CCCC3)c3ccc4c(c3)OCO4)c(OC)cc(OC)c12 (stereo not drawn)	·	?	-97.5%	-16.3%	·
Cc1cccc(-c2nn(-c3ccccc3)cc2CNCCO)c1	·	?	-51.9%	·	·
Cc1cccc(-c2cnc(C)nc2C2CCCN(C(=O)c3cccc(Cn4cccn4)c3)C2)c1 (stereo not drawn)	i	·	·	·	·
COCCNc1nc(NCCOC)c2sc(-c3ccccc3)cc2n1	i	-1.9%	-29.0%	·	-17.0%
COc1ccc(-c2cc(C(=O)Nc3sc4c(c3C#N)CCCC4)c3ccccc3n2)cc1	i	-18.0%	-17.8%	-7.4%	3.3%
NC1=C(Cl)C(=O)c2ccccc2C1=O	?	?	5.62µM*	·	?
O=C1c2ccccc2NC(c2ccccc2OCc2ccccc2)N1Cc1ccco1 (stereo not drawn)	·	?	-30.3%	·	·
CC(=O)Nc1ccc(NC(=O)CCc2nc3ccccc3c(=O)[nH]2)cc1	i	1.2%	3.1%	-6.1%	12.8%
OC(COC(c1ccc(Cl)cc1)c1ccc(Cl)cc1)CN1CCc2ccccc2C1 (stereo not drawn)	·	?	11.2µM*	-8.0%	28.2µM*
CN(C)c1ccc(/C=C/c2cc[n+]([O-])c3ccccc23)cc1	·	-11.6%	-5.0%	·	·
Cc1ccc(-c2cc(NC(=O)CCl)n(-c3ccccc3)n2)cc1	?	?	-104.2%	?	?
CCOc1ccc(NC(=O)c2c(NCc3cccs3)sc3c2CCC(C)C3)cc1 (stereo not drawn)	i	?	-37.8%	-6.4%	?
Oc1ccccc1C1SC(c2ccccc2O)SC(c2ccccc2O)S1 (stereo not drawn)	·	?	22.4µM*	·	20µM*
O=C(Nc1ccc(Cl)cc1)C1CCN(S(=O)(=O)c2ccc(Br)s2)CC1	?	12.6µM*	-39.8%	-2.3%	0.0%
Cc1csc(NC(=O)C2CCCN(S(=O)(=O)c3ccc(Br)s3)C2)n1 (stereo not drawn)	i	17.8µM*	5.3%	-23.7%	-17.8%
CCOc1ccc(CNC(=O)C2CCN(C(=O)N3CC(CC)Oc4ccc(C)cc43)CC2)cc1OC (stereo not drawn)	·	?	-3.3%	2.6%	·
COC(=O)c1c(NC(=O)C(C)(C)C)sc2c1C(C(=O)OC)CC2 (stereo not drawn)	i	4.5%	-0.1%	-11.1%	-13.0%
COc1ccc(CNCCC(c2ccccc2)c2ccc3c(c2)OCO3)cc1 (stereo not drawn)	22.4µM*	22.4µM*	-98.0%	-2.4%	25.1µM*!
N#CC1(c2cccc(C(=O)Nc3cc(Oc4ccc5nc(NC(=O)C6CC6)sc5n4)ccc3F)c2Cl)CC1	·	·	·	·	-10.4%
COc1cc(-c2cc3nc(NCc4cccs4)ccn3n2)cc(OC)c1OC	?	33.0%	-2.1%	·	?
CC(=NNC(=S)N1CCCCC1)c1cccc(C)n1	?	0.355µM*	-52.7%	·	?
Cc1cccc(NC(=O)CNC(=O)Cc2ccc3c(c2)OCCO3)c1C	i	-4.6%	-16.6%	·	·

High-throughput results (PubChem BioAssay)
